Screens as filed in PubChem.
Sampled rows, rich in hits. Any-hit rate of the full collection: about 4.7%.
S2 tox: Viability Counterscreen for Primary qHTS for Inhibitors of ATXN expression | S2 cells (HEK-293 line with an ATXN2-luciferase reporter) viability, CellTiter-Fluor protease fluorescence, 24 h | 0.49% of 400,000 active | Potency, µM (top dose mostly 56.7 µM), actives largely listed as cytotoxic; also: potency is read from the fitted curve at half-maximal effect; nearly all actives have a fitted effect of over 40% in size
DRD3 antagonist: qHTS of D3 Dopamine Receptor Antagonist: qHTS | D(3) dopamine receptor (Homo sapiens), P35462 | D3R cells, DiscoveRx beta-arrestin luminescence, antagonist mode; active compounds read low | max response, negative = inhibition, % | 2.5% of 360,000 active; in the data active = max response below about -50%; inconclusive = no clear call, values can overlap the other calls; also: % is scaled to controls: 0 for no effect and ±100 for the full control effect
Target sequence (P35462 whole entry, looked up): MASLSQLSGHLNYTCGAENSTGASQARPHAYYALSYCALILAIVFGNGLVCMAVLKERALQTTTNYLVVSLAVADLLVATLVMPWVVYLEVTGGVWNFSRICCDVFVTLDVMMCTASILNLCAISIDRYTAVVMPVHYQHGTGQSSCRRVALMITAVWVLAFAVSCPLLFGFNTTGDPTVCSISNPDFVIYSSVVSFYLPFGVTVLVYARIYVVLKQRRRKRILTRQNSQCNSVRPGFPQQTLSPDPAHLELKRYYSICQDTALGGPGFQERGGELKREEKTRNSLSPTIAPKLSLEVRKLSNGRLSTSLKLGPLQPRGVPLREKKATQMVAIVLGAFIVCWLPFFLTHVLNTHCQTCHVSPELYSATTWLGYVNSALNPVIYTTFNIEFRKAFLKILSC
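Cells expressing the human receptor were seeded at 1500 cells/well, incubated overnight at 37 degrees C in 5% CO2, then exposed to library compounds with dopamine controls for 90 minutes at 37 degrees C before luminescent detection.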
ATXN2 expr inh: Primary qHTS for Inhibitors of ATXN expression; HEK-293 ATXN2-luciferase reporter, luminescence, 24 h; Potency, µM (series often up to 57 µM), without a hit: at the highest dose activity change, negative = inhibition, actives largely listed as inhibitors; 0.72% of 360,000 active; AID 1745845, 2022; also: potency is read from the fitted curve at half-maximal effect; % is scaled to controls: 0 for no effect and ±100 for the full control effect; nearly all actives have a fitted effect of over 55% in size
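ATXN2-luciferase reporter cells (luciferase flanked by upstream and downstream ATXN2 gene portions) were treated 24 h at 37 °C with compounds at up to 57 uM. SteadyGlo luminescence gave expression; GF-AFC fluorescence gave viability.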
TGFb inhibitor: qHTS for Inhibitors of TGF-b; HepG2 CAGA-GFP TGF-b/SMAD3 reporter, GFP fluorescence, 18 h; TGF-beta stimulated, 500 pg/mL final; Potency, µM (titrated, usually from 46.1 µM), for inactives: at the highest dose activity, negative = inhibition, most hits filed as inhibitors; 1.2% of 410,000 active; AID 588855, 2011; also: potency is read from the fitted curve at half-maximal effect; % is scaled to controls: 0 for no effect and ±100 for the full control effect; nearly all actives have a fitted effect of over 65% in size
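Using HEPG2 CAGA-GFP reporter cells at 1000 cells/well, we pinned test compounds, stimulated with recombinant TGF-beta (500 pg/mL final) and measured total well GFP after 18 h.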
HepG2 tox: qHTS for Inhibitors of TGF-b: Cytotox Counterscreen | HepG2 CAGA-GFP viability, ATP luminescence, 18 h | Potency, µM (top dose mostly 46.1 µM), without a hit: top-dose activity change, negative = cytotoxicity, hits mostly cytotoxic | 0.76% of 410,000 active; also: potency is read from the fitted curve at half-maximal effect
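CellTiter-Glo luminescence gave cytotoxicity after 18 hours at 37 degrees C. The cells were HepG2 CAGA-GFP in 1% FBS DMEM, stimulated with 500 pg/mL TGF-beta after compound addition. %Activity was normalised to no-cell wells (complete cell-killing) and DMSO (no toxicity), and curves were fitted and classified.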
D3 ag: qHTS of D3 Dopamine Receptor Agonist: qHTS; D3R DiscoveRx beta-arrestin cells, luminescence, 90 min; 0.58% of 410,000 active; D(3) dopamine receptor (Homo sapiens), P35462; max activation, %; in the data active = max activation above about 30%; also: 0% is about no effect
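Cells at 1500/well, incubated overnight, then treated with pinned compounds (dopamine as control) for 90 min at 37 degrees C. DiscoveRx reagent added for 30 - 60 minutes at room temperature; luminescence read.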
Starred values were filed as active, the others as inactive; ! = a repeat was not active. Unless noted, calls follow the shape of the dose curve; as a rule, active = well fitted curve in the direction sought with a large enough effect; inconclusive = small, poorly fitted or top-dose-only effect, or another doubt; inactive = no such curve, though single readings can be large; an effect the other way counts as inactive or inconclusive.

Results for CCN(CCO)c1ccc(Nc2cc(-c3ccc(-c4ccccc4)cc3)ncn2)cc1 ?
S2 tox: inconclusive; DRD3 antagonist: 105.1; ATXN2 expr inh: inconclusive; TGFb inhibitor: inconclusive; HepG2 tox: -9.3%; D3 ag: 18.4

Results for O=[N+]([O-])c1ccc2c(c1)/C(=C/c1ccc(C=S)cc1)C=C2 ?
TGFb inhibitor: -7.8%; HepG2 tox: -0.9%

Results for Cc1cc(C)c(C(=O)Nc2ccc3c(c2)OCCO3)c(C)c1 ?
S2 tox: inactive; DRD3 antagonist: 20.7; TGFb inhibitor: -0.7%; HepG2 tox: 13.5%; D3 ag: 0.8

What do the screens show for `O=[N+]([O-])c1ccc(O/N=[N+](\[O-])N2CCN(c3ccccc3)CC2)c([N+](=O)[O-])c1`?
TGFb inhibitor: 11.2µM*; HepG2 tox: -25.0%

How did C=C1CSc2nc3ccccc3c(=O)n21 do in these assays?
S2 tox: inactive; DRD3 antagonist: -55.4*; ATXN2 expr inh: -5.6%; TGFb inhibitor: -22.0%; HepG2 tox: -10.4%; D3 ag: 7.4

What do the screens show for `N/C(=N\OC(=O)c1ccc2ccccc2c1)c1ccccn1`?
S2 tox: inactive; DRD3 antagonist: 7.9; ATXN2 expr inh: 11.2µM*; TGFb inhibitor: -9.3%; HepG2 tox: -41.0%; D3 ag: 1.5

How did O=C(CSc1ncc(-c2ccc(F)cc2)n1Cc1ccco1)Nc1ccc2c(c1)OCO2 do in these assays?
S2 tox: inconclusive; DRD3 antagonist: inconclusive; ATXN2 expr inh: 6.4%; TGFb inhibitor: inconclusive; HepG2 tox: -31.1%; D3 ag: 4.0

Results for O=C(CSc1ncnc2c1oc1ccccc12)OCc1ccccc1 ?
S2 tox: inactive; DRD3 antagonist: 11.2; ATXN2 expr inh: -0.7%; TGFb inhibitor: inconclusive; HepG2 tox: 3.2%; D3 ag: 30.3*

How did COc1cc(/C=C2\OC(=O)c3c(OC)cccc32)ccc1O do in these assays?
S2 tox: inactive; DRD3 antagonist: 9.9; ATXN2 expr inh: 59.0%; TGFb inhibitor: -3.4%; HepG2 tox: 2.4%; D3 ag: 7.5

What do the screens show for `Cc1ccc(C(c2ccccc2)c2c(C)[nH]c3ccccc23)s1` (stereo unspecified)?
S2 tox: inconclusive; ATXN2 expr inh: inconclusive; TGFb inhibitor: 14.1µM*; HepG2 tox: -99.3%; D3 ag: -9.3

How did CCCc1ccc(OCC(=O)Nc2sc(C(=O)OCC)c(C)c2C(=O)OCC)cc1 do in these assays?
TGFb inhibitor: -11.6%; HepG2 tox: 1.7%; D3 ag: -0.2

How did CCc1ccc(CN2CCN(c3ncccn3)CC2)cc1 do in these assays?
DRD3 antagonist: inconclusive; TGFb inhibitor: 7.3%; HepG2 tox: 2.6%; D3 ag: 60.6*

Results for O=Nc1c(O)n(Cc2ccccc2)c2ccccc12 ?
S2 tox: inactive; DRD3 antagonist: -0.1; ATXN2 expr inh: -15.9%; TGFb inhibitor: -20.3%; HepG2 tox: -29.3%; D3 ag: 6.1

How did COc1ccc(CC(N)c2csc(NC(=O)Nc3ccc(OC)cc3)n2)cc1 (stereo unspecified) do in these assays?
S2 tox: inconclusive; DRD3 antagonist: 0.0; ATXN2 expr inh: inconclusive; TGFb inhibitor: inconclusive; HepG2 tox: -81.6%; D3 ag: -9.5

Results for CCOC(=O)c1cc(-c2ccc(F)cc2)n(CCC(=O)NCCc2ccc(C)cc2)c1C ?
TGFb inhibitor: inconclusive; HepG2 tox: -37.4%; D3 ag: -13.2

How did CC(C)Cc1nn2c(=O)cc(COC(=O)c3ccccc3NC(=O)c3cccs3)nc2s1 do in these assays?
TGFb inhibitor: 10.9%; HepG2 tox: 6.2%; D3 ag: 6.0

What do the screens show for `COc1ccc(OC)c(/C=C/c2ccc3ccccc3[n+]2C)c1`?
TGFb inhibitor: -20.2%; HepG2 tox: -17.1%

How did COc1ccccc1C(NC(=O)C1CCN(CCOc2ccc(Cl)cc2Cl)CC1)c1ccccn1 (stereo unspecified) do in these assays?
S2 tox: 20µM*; DRD3 antagonist: inconclusive; ATXN2 expr inh: 31.6µM*; TGFb inhibitor: inconclusive; HepG2 tox: 12.6µM*; D3 ag: -12.9

How did Cn1c(CN2CCCC2)nc2cc(NC(=O)Nc3ccccc3)ccc21 do in these assays?
S2 tox: inactive; DRD3 antagonist: -103.3*; ATXN2 expr inh: 39.4%; TGFb inhibitor: -0.8%; HepG2 tox: -4.0%; D3 ag: -12.8

How did Cc1cnc(NC(=O)Nc2cc(Br)c(C)cc2OC[C@@H]2CNCCO2)cn1 do in these assays?
ATXN2 expr inh: 1.22µM*

Results for COc1ccc(/C=C/C(=O)Nc2ccccc2C(=O)NCC(c2ccc(OC)cc2)N(C)C)cc1 (stereo unspecified) ?
S2 tox: inconclusive; DRD3 antagonist: -95.9*; ATXN2 expr inh: inconclusive; TGFb inhibitor: -3.1%; HepG2 tox: -15.0%; D3 ag: -28.8

Results for Cc1ccccc1N1CCN(CCCCN2C(=O)C3CCCN3C2=O)CC1 (stereo unspecified) ?
S2 tox: inactive; DRD3 antagonist: -84.1*; ATXN2 expr inh: -13.2%; TGFb inhibitor: 3.0%; HepG2 tox: -0.2%; D3 ag: -14.2

How did C=C1C=C(C(F)F)n2ncc(C(=O)Nc3ccc(Br)cc3C(F)(F)F)c2N1 do in these assays?
TGFb inhibitor: 3.1%; HepG2 tox: -10.5%

Results for O=C1c2ccccc2C(=O)c2c(NCc3cccnc3)cccc21 ?
S2 tox: inactive; DRD3 antagonist: 0.0; ATXN2 expr inh: 8.8%; TGFb inhibitor: -19.4%; HepG2 tox: -20.9%; D3 ag: -4.9

Results for Cc1cccc(NC(=S)N/C(=N/S(=O)(=O)c2ccccc2)c2ccccc2)c1 ?
S2 tox: inactive; DRD3 antagonist: -60.7*!; ATXN2 expr inh: 32.4%; TGFb inhibitor: -2.4%; HepG2 tox: 5.6%; D3 ag: -3.4

What do the screens show for `Cc1ccc(/C=C/C(=O)c2ccccc(=O)c2O)c(C)c1`?
S2 tox: inconclusive; DRD3 antagonist: -9.2; ATXN2 expr inh: inconclusive; TGFb inhibitor: 12.6µM*; HepG2 tox: -58.4%; D3 ag: 1.9

Results for O=C(NCCCc1cnc[nH]1)NCCCN(Cc1ccc(Cl)cc1)c1ccc(Br)cn1 ?
TGFb inhibitor: inconclusive; HepG2 tox: -57.5%
